# “And” between values parts separate entries of the source, which are not always exact repeats. Identical values can stand only once. Where a structure was tested more than once in an assay, its records may differ in their call. The source made the active and inactive calls. Rule for the calls: active = hit-call score of the fitted dose curve at least 0.9, where 1 is the maximum; inactive = score below 0.9.
# Legend:
# [1] = read-out: Interferon-inducible T-cell alpha chemoattractant (ITAC), CXCL11 (gene 6373); assay: BSK_BE3C_ITAC: BioMAP Diversity Plus: BE3C Assay for Interferon-inducible T-cell alpha chemoattractant (ITAC) Biomarker Activity (AID 2284279); conditions: primary human bronchial epithelial cells
# Procedure, shortened: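 BE3C cells (human primary bronchial epithelium), 24 h compound exposure, I-TAC by ELISA, DMSO = negative control/baseline, positive fitting direction.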
# [2] = read-out: Interleukin-8 (IL8), CXCL8 (gene 3576); assay: BSK_BE3C_IL8: BioMAP Diversity Plus: BE3C Assay for Interleukin-8 (IL8) Biomarker Activity (AID 2284280); conditions: primary human bronchial epithelial cells
# Procedure, shortened: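 ELISA read-out of IL-8 in human lung bronchial epithelial primary cell cultures, 24 h post-dosing; endpoint analysed as signal increase relative to DMSO baseline.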
# [3] = read-out: Epidermal growth factor receptor (EGFR), EGFR (gene 1956); assay: BSK_BE3C_EGFR: BioMAP Diversity Plus: BE3C Assay for Epidermal growth factor receptor (EGFR) Biomarker Activity (AID 2284281); conditions: primary human bronchial epithelial cells
# Procedure, shortened: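 Primary human lung bronchial epithelial cells; compound, 24 h; EGFR measured by ELISA; positive-direction fit vs DMSO baseline.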
# KRT18 (gene 3875) = assay: BSK_BE3C_Keratin818: BioMAP Diversity Plus: BE3C Assay for Keratin 818 Biomarker Activity (AID 2284282); conditions: primary human bronchial epithelial cells
# Procedure, shortened: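 Chemicals are added to human lung bronchial epithelial primary cells (BE3C system) and incubated 24 h. Keratin 8/18 is then measured by ELISA, with parallel SRB total-protein staining gauging overt cytotoxicity.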
# [4] = read-out: Matrix Metallopeptidase 9 (MMP9), MMP9 (gene 4318); assay: BSK_BE3C_MMP9: BioMAP Diversity Plus: BE3C Assay for Matrix Metallopeptidase 9 (MMP9) Biomarker Activity (AID 2284283); conditions: primary human bronchial epithelial cells
# Procedure, shortened: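 Human primary bronchial epithelial cells exposed 24 h to compound. MMP9 quantified by ELISA. SRB total-protein staining of parallel cultures assesses cytotoxicity. Positive-direction fit relative to DMSO.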
# [5] = read-out: Plasminogen activator inhibitor-1 (PAI1), SERPINE1 (gene 5054); assay: BSK_CASM3C_PAI1: BioMAP Diversity Plus: CASM3C Assay for Plasminogen activator inhibitor-1 (PAI1) Biomarker Activity (AID 2284284); conditions: primary human coronary artery smooth muscle cells;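 note: PAI-1 protein level measured by ELISA 24 h after dosing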
# [6] = read-out: Monocyte Chemoattractant Protein-1 (MCP1), CCL2 (gene 6347); assay: BSK_hDFCGF_MCP1: BioMAP Diversity Plus: hDFCGF Assay for Monocyte Chemoattractant Protein-1 (MCP1) Biomarker Activity (AID 2284285); conditions: primary human foreskin fibroblasts
# Procedure, shortened: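 Human foreskin fibroblasts (hDFCGF system) were exposed to compound and secreted MCP-1 was measured by ELISA after 24 hours. Activity was fitted relative to DMSO. Cytotoxicity was checked by SRB total-protein staining in parallel cultures.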
# [7] = read-out: Vascular cell adhesion molecule 1 (VCAM1), VCAM1 (gene 7412); assay: BSK_IMphg_VCAM1: BioMAP Diversity Plus: IMphg Assay for Vascular cell adhesion molecule 1 (VCAM1) Biomarker Activity (AID 2284286); conditions: primary human endothelial cells with macrophages
# Procedure, shortened: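 Human venular endothelial cells co-cultured with macrophages; VCAM-1 quantified by ELISA 24 h after dosing, fitted in the positive direction against DMSO. Cytotoxicity was checked in parallel cultures by SRB total-protein staining (0.1% SRB after 10% TCA fixation, 560 nm).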
# [8] = read-out: Intercellular Adhesion Molecule 1 (ICAM1), ICAM1 (gene 3383); assay: BSK_hDFCGF_ICAM1: BioMAP Diversity Plus: hDFCGF Assay for Intercellular Adhesion Molecule 1 (ICAM1) Biomarker Activity (AID 2284287); conditions: primary human foreskin fibroblasts
# Procedure, shortened: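 Primary human foreskin fibroblasts (hDFCGF system) dosed with chemical; ICAM-1 quantified by ELISA at 24 h relative to DMSO. Parallel SRB total-protein staining to assess overt cytotoxicity.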
# CD40, CD40 (gene 958) = assay: BSK_IMphg_CD40: BioMAP Diversity Plus: IMphg Assay for CD40 Biomarker Activity (AID 2284288); conditions: primary human endothelial cells with macrophages
# Procedure, shortened: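 Venular endothelial cells co-cultured with macrophages (human primary), CD40 measured by ELISA 24 h after dosing. Positive-direction fit vs DMSO baseline; cytotoxicity tracked by SRB total-protein staining in parallel cultures.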
Structure (SMILES),outcome [1],outcome [2],outcome [3],outcome (KRT18 (gene 3875)),outcome [4],outcome [5],outcome [6],outcome [7],outcome [8],"outcome (CD40, CD40 (gene 958))",AC50 [1],AC50 [2],AC50 [3],AC50 [4]
O=C(O)C(F)(F)C(F)(F)C(F)(F)C(F)(F)C(F)(F)C(F)(F)C(F)(F)F,inactive,inactive,inactive,inactive,inactive,inactive,inactive,inactive,inactive,inactive,,,,
O=S(=O)(O)C(F)(F)C(F)(F)C(F)(F)C(F)(F)C(F)(F)C(F)(F)C(F)(F)C(F)(F)F,,inactive,inactive,inactive,,inactive,inactive,inactive,inactive,inactive,40.8 µM (active) [middle of 4 runs],30 µM (active) and 7.03 µM (active) and 2.79 µM (active),16.5 µM (active) and 11.6 µM (active) and 13.2 µM (active),17.7 µM (active) [middle of 4 runs]

# Reference: PubChem BioAssay (EPA / NIEHS)
